Screens: PubChem, NMMLSC
An excerpt weighted towards active compounds, which were near 1.3% of everything screened.
CIT2 TOR yeast = alters CIT2-GFP fluorescence in TOR pathway yeast screen; AID 2029; S. cerevisiae CIT2-GFP strain, flow cytometry, 3 h; 100 means same as DMSO wells; GFP response vs DMSO, % at 10 µM; 320,000 compounds, 0.065% hits;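 active = GFP response relative to DMSO above a set limit, near the screen mean plus 3 SD, cut at about 150% in these data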;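 also: ratio of well median GFP fluorescence to mean of DMSO wells on the plate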
RPL19A-GFP yeast = yeast TOR pathway RPL19A-GFP modulation | percent response vs DMSO, % at 10 µM | S. cerevisiae RPL19A-GFP strain, flow cytometry, 3 h; active compounds read low | AID 2025 | 330,000 compounds, 0.3% hits;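 active = percent response vs DMSO below 50%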;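 also: median channel GFP fluorescence of the barcoded RPL19A-GFP strain; ratio of sample median GFP to plate DMSO average so 100% = DMSO; lower means less RPL19A-GFP as with rapamycin TOR inhibition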
MEP2-GFP yeast = yeast TOR pathway MEP2-GFP modulation; 330,000 compounds, 0.51% hits; S. cerevisiae MEP2-GFP strain, flow cytometry GFP, 3 h; 100% = DMSO control level; GFP response vs DMSO, % at 10 µM;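 active = GFP response versus DMSO above a set limit, roughly screen mean plus 3 SD, cut at about 180% in these data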;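 also: median GFP fluorescence of the barcode-gated MEP2-GFP cells per well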
AGP1-GFP MLPCN = alters AGP1-GFP fluorescence in TOR pathway yeast screen; S. cerevisiae AGP1-GFP multiplex flow cytometry, 3 h; GFP as percent of DMSO wells; GFP response vs DMSO, % at 10 µM; 320,000 compounds, 0.02% hits;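 active = GFP response relative to DMSO above a set limit, near screen average plus 3 SD, cut at about 150% in these data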;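 also: median GFP channel fluorescence of the gated AGP1 strain per well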
LAP4 TOR yeast = modulators of TOR pathway LAP4-GFP in S. cerevisiae | 320,000 compounds, 0.34% hits | AID 2023 | S. cerevisiae LAP4-GFP multiplex, flow cytometry GFP, 3 h; median GFP as percent of DMSO wells | GFP response vs DMSO, % at 10 µM;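 active = GFP response vs DMSO above a set limit, about the screen mean plus 3 SD, cut at about 150% in these data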
Efflux pump inh = blocks antifungal efflux pumps in multiplex yeast assay; 330,000 compounds, 0.44% hits; S. cerevisiae Candida pump triplex, Nile Red efflux; inhibition, % at 10 µM;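 active = plate passing quality check with inhibition over a set limit, or well fluorescence over plate mean plus 4 SD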;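 also: Nile Red retained in pooled yeast measured as flow cytometry median fluorescence; 0% = buffer negative control and 100% = Enniatin B positive control; higher means more Nile Red kept so more efflux inhibition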
LAP4 cherry2 = second confirmation of modulators of TOR reporter LAP4-GFP in yeast; shares compounds with LAP4 TOR yeast; S. cerevisiae LAP4-GFP strain, flow cytometry GFP, 3 h; GFP response vs DMSO, % at 10 µM; 590 compounds, 20% hits; AID 2621;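 active = GFP signal as percent of the solvent control above about 150%, meaning raised reporter expression, limit read from the data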;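 also: ratio of well median GFP fluorescence to plate DMSO mean so 100% = DMSO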
MEP2-GFP pick2 = yeast MEP2-GFP modulation, second cherry pick; shares compounds with LAP4 TOR yeast; S. cerevisiae MEP2-GFP strain, flow cytometry GFP, 3 h; GFP response vs DMSO, % at 10 µM; 590 compounds, 10% hits; AID 2622;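 active = GFP signal above 150% of the solvent control wells, that is a rise of more than half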;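 also: median channel GFP fluorescence of all gated yeast cells per well; ratio of median GFP to plate DMSO average so 100% = DMSO level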
RPL19A GFP CP2 = yeast RPL19A-GFP TOR reporter modulation, second cherry pick | shares compounds with LAP4 TOR yeast | S. cerevisiae RPL19A-GFP strain, flow cytometry GFP, 3 h; active compounds read low; 100% means same as DMSO wells | 590 compounds, 3% hits | GFP response vs DMSO, % at 10 µM;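 active = under 65% GFP response relative to DMSO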;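 also: median GFP channel fluorescence per well over the all cells gate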
CIT2-GFP pick2 = yeast CIT2-GFP TOR reporter modulation, second cherry pick. S. cerevisiae CIT2-GFP strain, flow cytometry GFP, 3 h; DMSO control wells read 100%. 590 compounds, 8% hits. GFP response vs DMSO, % at 10 µM. shares compounds with LAP4 TOR yeast;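 active = GFP response vs DMSO above about 150%, limit read from the data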;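 also: median green fluorescence per well over all gated yeast cells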
AGP1-GFP pick2 = reconfirmed modulator of AGP1-GFP TOR reporter in yeast; shares compounds with LAP4 TOR yeast; S. cerevisiae AGP1-GFP strain, flow cytometry GFP, 3 h; percent response vs DMSO, % at 10 µM; 590 tested, under 10 active; AID 2643;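 active = over 150 percent of DMSO response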;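 also: median GFP channel fluorescence over all cells without mother daughter split; sample median GFP divided by mean DMSO control so 100% equals DMSO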
Yeast autofluor = compound is autofluorescent in yeast s288c cells; shares compounds with LAP4 TOR yeast; S. cerevisiae s288c, 520 nm autofluorescence, flow cytometry, 3 h; active compounds read high; zero means same as solvent-only cells; fluorescence change (kMESF span) at 33 µM; 610 tested, under 10 active; AID 2757;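 active = fluorescence span over the dose series, or activity score, above about 33, limit read from the data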
* hit, by the source's call; . = not tested or not shown.

SMILES	CIT2 TOR yeast	RPL19A-GFP yeast	MEP2-GFP yeast	AGP1-GFP MLPCN	LAP4 TOR yeast	Efflux pump inh	Yeast autofluor	others
COc1ccc(CCNC(=O)Cc2ccc(NC3=NC4CS(=O)(=O)CC4S3)cc2)c(OC)c1 (configuration not stated)	100	111	105	115	111	0	.
COc1ccc2c(c1)CC[C@@H]1[C@@H]2CC[C@]2(C)[C@@H](C(=O)O)C[C@@H]12	64	93	94	78	167*	0	.	LAP4 cherry2=116;MEP2-GFP pick2=110;RPL19A GFP CP2=90;CIT2-GFP pick2=88;AGP1-GFP pick2=88
O=P(c1ccccc1)(c1ccccc1)C(O)c1ccc(Br)cc1 (configuration not stated)	94	99	102	97	95	0	.
COc1ccc(C(=O)NC23CC4CC(CC(C4)C2)C3)cc1	89	93	89	92	93	0	.
C=C1c2ccccc2O[C@H](C(=O)OCC)[C@H]1OC	.	.	.	.	.	-1	.
O=c1c2cc(Cl)ccc2nc(-c2ccc([N+](=O)[O-])cc2)n1O	76	64	96	79	134	0	0.3	LAP4 cherry2=158*;MEP2-GFP pick2=153*;RPL19A GFP CP2=46*;CIT2-GFP pick2=145;AGP1-GFP pick2=75
CC(C)c1cc(-c2cc(C(=O)NCc3ccccc3)on2)nc(NC2CCCC2)n1	78	94	92	80	156*	0	.	LAP4 cherry2=125;MEP2-GFP pick2=119;RPL19A GFP CP2=98;CIT2-GFP pick2=110;AGP1-GFP pick2=100
CCN(CC)C(=S)SCC(=O)c1ccccc1	.	100	95	97	111	0	.
CCOC(=O)CNC(=O)c1cc(OC)cc(OC)c1	99	96	98	97	101	0	.
CC(=O)Nc1ccc(Sc2ccccc2C(=O)O)cn1	100	103	102	103	93	0	.
Cn1c2ccc(F)cc2c2nc3ccccc3nc21	104	100	103	95	77	0	.
COc1ccc(NC(=S)NCCCN2CCOCC2)cc1	82	93	89	82	104	0	.
COc1ccccc1C(=O)NNC(=S)NC(=O)c1ccco1	89	88	123	102	268*	0	3.8	LAP4 cherry2=335*;MEP2-GFP pick2=180*;RPL19A GFP CP2=110;CIT2-GFP pick2=138;AGP1-GFP pick2=117
CCOC(=O)Cc1csc(SCC(=O)Nc2oc(C)c3c(C)n[nH]c(=O)c23)n1	95	93	98	98	97	0	.
C#CCOCCOCCOCCNc1nc(N2CCN(C(=O)[C@H]([C@@H](C)CC)n3cc([C@@H](N)Cc4ccc(O)cc4)nn3)CC2)nc(N2CCN(C(=O)[C@H](CCCCN)n3cc([C@@H](N)CC(C)C)nn3)CC2)n1	129	59	839*	153*	301*	0	.	LAP4 cherry2=107;MEP2-GFP pick2=115;RPL19A GFP CP2=97;CIT2-GFP pick2=115;AGP1-GFP pick2=98
CCOc1ccc(C(C)=O)cc1N1C(=O)C2C3C=CC(O3)C2C1=O (configuration not stated)	87	98	84	78	203*	0	0.51
Cc1cc(C)c(C(=O)N2CCCC(Nc3ccc(F)cc3)C2)o1 (configuration not stated)	74	67	85	59	201*	0	.	LAP4 cherry2=95;MEP2-GFP pick2=96;RPL19A GFP CP2=102;CIT2-GFP pick2=107;AGP1-GFP pick2=98
COc1cccc(CN(C)C(=O)CN2C(=O)NC(c3ccccc3)(c3ccccc3)C2=O)c1OC	94	98	92	102	97	0	.
CCCCNc1c(-c2ccc(-c3ccc(OC)cc3)c(OC)c2)nc2ccccn12	97	97	100	91	114	0	.
Cc1ccc2c(c1)c1c3n2CCN(C(=O)CN2CCN(C)CC2)C3CCC1 (configuration not stated)	96	95	94	93	92	0	.
CCN1CCN(C(CNS(=O)(=O)c2ccc(F)cc2)c2cccnc2)CC1 (configuration not stated)	154*	99	108	104	96	0	.	LAP4 cherry2=97;MEP2-GFP pick2=98;RPL19A GFP CP2=98;CIT2-GFP pick2=108;AGP1-GFP pick2=100
O=C(Sc1cccc2cccnc12)c1ccccc1Br	89	94	105	82	166*	0	0.21
Cc1nnc2c(N3CCN(CCO)CC3)nc3ccccc3n12	101	98	99	101	102	0	.
O=C(NCc1ccccn1)c1ccc(NS(=O)(=O)c2ccccc2)cc1	.	103	108	94	82	0	.
Cc1[nH]c(-c2ccccn2)nc(=S)c1Cl	86	94	93	85	267*	0	0.4
SMILES	CIT2 TOR yeast	RPL19A-GFP yeast	MEP2-GFP yeast	AGP1-GFP MLPCN	LAP4 TOR yeast	Efflux pump inh	Yeast autofluor	others
Oc1cc(-c2ccc(N3CCCCC3)nc2)cc2cccnc12	97	92	115	87	164*	-1	0.5	LAP4 cherry2=117;MEP2-GFP pick2=119;RPL19A GFP CP2=103;CIT2-GFP pick2=99;AGP1-GFP pick2=98
COc1cc(N=c2ssnc2Cl)c(OC)cc1Cl	91	90	93	73	162*	0	0.4	LAP4 cherry2=159*;MEP2-GFP pick2=117;RPL19A GFP CP2=91;CIT2-GFP pick2=111;AGP1-GFP pick2=90
CC(CCc1ccccc1)NC(=O)CCC(=O)N1CCC(C(=O)O)CC1 (configuration not stated)	95	95	115	88	88	1	.
CCN(CC(=O)Nc1ccc2c(c1)OCCO2)CC(=O)Nc1ccc(C)c(S(=O)(=O)N(C)C)c1	105	93	102	93	96	0	.
CCCCCCCCCCCCCCCC[n+]1cccc2ccccc21	26	12*	54	7	40	1.1*	0.91	LAP4 cherry2=154*;MEP2-GFP pick2=138;RPL19A GFP CP2=81;CIT2-GFP pick2=100;AGP1-GFP pick2=95
Cc1ccc(C(=O)NCC(=O)Nc2ccc(S(=O)(=O)Nc3cc(C)nc(C)n3)cc2)cc1	96	85	104	101	153*	0	.	LAP4 cherry2=100;MEP2-GFP pick2=98;RPL19A GFP CP2=101;CIT2-GFP pick2=103;AGP1-GFP pick2=98
CC(=O)OC[C@H]1O[C@@H](O[C@H]2C[C@]3(C)C(C[C@@H](O)C4C([C@]5(C)CC[C@@H](C(C)(C)O)O5)CC[C@]43C)[C@@]3(C)CC[C@H](O)C(C)(C)C23)[C@H](O[C@@H]2O[C@@H](C)[C@H](O)[C@@H](O)[C@H]2O)[C@@H](O)[C@@H]1O (some centres not stated)	89	97	102	98	95	0	.
Cc1ccc(S(=O)(=O)N2CCCCC2C(=O)Nc2ccc(N(C)C)cc2)cc1 (configuration not stated)	107	102	108	100	91	0	.
